We go through five molecules from PubChem BioAssay AID907 (National Center for Advancing Translational Sciences (NCATS), 2007).

The other results are listed elsewhere or left out. Results filed as inconclusive are left out. Calls of active or inactive are those of the source. Calls come from the whole dose curve; as a rule, active = well fitted activation curve with a large enough effect; inconclusive = small, poorly fitted or top-dose-only effect, or effect the other way; inactive = flat fitted curve, though single readings scatter.

The experiment in a line: Confirmation Concentration-Response Assay for Cell signaling CRE-BLA (Fsk stim) - HEK293 CREB Luciferase. To be noted: HEK293 CRE-luc2P, NKH477 EC10 potentiation, luminescence, 4 h. The text has this: NIH Molecular Libraries Screening Centers Network [MLSCN] NIH Chemical Genomics Center [NCGC] MLSCN Grant: 1X01MH079867-01 Assay Provider: Marshall W. Nirenberg, U.S. National Heart, Lung and Blood Institute CRE Luciferase Assay Overview Memories persist for different lengths of time, from seconds or minutes to a lifetime. There are two kinds of memory: short-term memory (STM) and long-term memory (LTM). STM lasts for minutes to hours, which maybe mediated by modifications of molecules involved in synaptic functions. LTM lasts for days or longer, and may be due to the formation of new synapses or restructuring of existing synapses. LTM, but not STM, requires gene transcription and synthesis of proteins. CREB (cyclic-AMP Responsive Element Binding Protein) is one of the candidates plays an important role for enhancement of some types of LTM. CREB, a family of transcription factors, regulates the transcription of genes containing cAMP Responsive Elements (CRE). CRE is a nucleotide sequence often found in the promoter regions of genes that are binding sites for CREB. Using a luciferase reporter-gene under control of cAMP responsive element, a cell-based assay [CRE-luc2P HEK293 developed by Promega] was used to measure forskolin-induced signaling. The selected compounds were measured for their ability to modulate positively the action of EC10 NKH 477, a water soluble forskolin, on reporter gene activity. Compounds were screened in a titration series in 1536-well format. Positive modulators were identified based on the AC50 values derived from the screening data.
NCGC Assay Protocol Summary 2500 cells/5uL in DEME with 1% FBS was dispensed into 1536-well plates and cells were cultured at 37 degrees Celsius overnight. Next day 23 nL of compounds or DMSO were delivered to each well using a pin tool, and 1uL of EC10 level of NKH 477, or EC100 level of IBMX, a PDE inhibitor, in the present of NKH 477, or assay medium was added. And then the plates were incubated at 37 degrees Celsius for 4 hours. 6 uL of Bright-Glo luciferase (Promega, WI) was added to each well. After incubated at room temperature for 10min the plates were measured for luminescence intensity on a ViewLux (Perkin Elmer) detector. Keywords: NIH Roadmap, MLSCN, MLSMR, qHTS, NCGC, CRE, luciferase, reporter-gene assay.
As to `CCc1nc(Nc2ccc3nccnc3c2)c2oc3ccccc3c2n1`, the Potency is 1.26 µM (active).
Turning to `Cc1nc(SCC(=O)Nc2cc(C)on2)c2c3c(sc2n1)CCCC3`, the Potency was 4.47 µM (active).
The value for `COc1ccc(CCNC(=O)CSc2nc(C)nc3c2oc2ccccc23)cc1OC` was 10 µM (active); that for `CC1CCc2sc3nc(N4CCN(CCO)CC4)n4ncnc4c3c2C1` (stereo not given) was 12.6 µM (active).
The figure for `Cc1nn(-c2ccccc2)c2sc(C(=O)N(Cc3ccco3)C(C)C(=O)NC(C)(C)C)cc12` (stereo not given) is 4.47 µM (active).
